Data published in the supplement of paper PMC8728848.
The entries come from a sample that favours the strongest signals as a whole.

What was measured:
Test in all cases: glycan array binding signal (z-score within array); higher = stronger binding
Conditions in all cases: glycan notation: IUPAC condensed, linker removed
[1] = molecular target: Gal(b1-4)GlcNAc(b1-6)GalNAc
Summary of the method: (§1)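 The binding signal is a Z-score computed within each array and averaged over linkers. Arrays of the same protein sequence at different concentrations or buffers were also averaged together. Data originate from 3228 arrays in the Consortium for Functional Glycomics database, kept only where the protein sequence was available.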

[2] = molecular target: Gal3S(b1-4)[Fuc(a1-3)]GlcNAc
Summary of the method: as §1

[3] = molecular target: Gal3S(b1-4)[Fuc(a1-3)]GlcNAc6S
Summary of the method: as §1

[4] = molecular target: GalNAc(b1-4)GlcNAc(b1-2)Man(a1-3)[GalNAc(b1-4)GlcNAc(b1-2)Man(a1-6)]Man(b1-4)GlcNAc(b1-4)GlcNAc
Summary of the method: as §1

[5] = molecular target: GalNAc(b1-4)GlcNAc(b1-3)GalNAc(b1-4)GlcNAc
Summary of the method: as §1

[6] = molecular target: GlcNAc(a1-4)Gal(b1-4)GlcNAc
Summary of the method: as §1

[7] = molecular target: GlcNAc(b1-2)[GlcNAc(b1-4)]Man(a1-3)[GlcNAc(b1-2)Man(a1-6)]Man(b1-4)GlcNAc(b1-4)GlcNAc
Summary of the method: as §1

[8] = molecular target: GlcNAc(b1-2)[GlcNAc(b1-4)]Man(a1-3)[GlcNAc(b1-4)][GlcNAc(b1-2)[GlcNAc(b1-6)]Man(a1-6)]Man(b1-4)GlcNAc(b1-4)GlcNAc
Summary of the method: as §1

[9] = molecular target: GlcNAc(b1-3)Gal
Summary of the method: as §1

[10] = molecular target: GlcNAc(b1-3)Gal(b1-4)GlcNAc
Summary of the method: as §1

[11] = molecular target: GlcNAc(b1-3)Gal(b1-4)GlcNAc(b1-3)Gal(b1-4)GlcNAc(b1-3)Gal(b1-4)GlcNAc(b1-2)[GlcNAc(b1-3)Gal(b1-4)GlcNAc(b1-3)Gal(b1-4)GlcNAc(b1-3)Gal(b1-4)GlcNAc(b1-6)]Man(a1-6)[GlcNAc(b1-3)Gal(b1-4)GlcNAc(b1-3)Gal(b1-4)GlcNAc(b1-3)Gal(b1-4)GlcNAc(b1-2)Man(a1-3)]Man(b1-4)GlcNAc(b1-4)[Fuc(a1-6)]GlcNAc
Summary of the method: as §1

[12] = molecular target: GlcNAc(b1-3)Gal(b1-4)GlcNAc(b1-3)Gal(b1-4)GlcNAc(b1-3)GalNAc
Summary of the method: as §1

[13] = molecular target: Man(a1-2)Man(a1-3)Man
Summary of the method: as §1

[14] = molecular target: Man(a1-2)Man(a1-3)[Man(a1-2)Man(a1-6)]Man(a1-6)[Man(a1-2)Man(a1-2)Man(a1-3)]Man(b1-4)GlcNAc(b1-4)GlcNAc
Summary of the method: as §1

[15] = molecular target: Man(a1-3)[Man(a1-6)]Man(a1-6)[Man(a1-2)Man(a1-3)]Man(b1-4)GlcNAc(b1-4)GlcNAc
Summary of the method: as §1

[16] = molecular target: Neu5Ac(a2-3)Gal(b1-3)GlcNAc
Summary of the method: as §1

[17] = molecular target: Neu5Ac(a2-3)Gal(b1-4)Glc
Summary of the method: as §1

[18] = molecular target: Neu5Ac(a2-3)Gal(b1-4)GlcNAc(b1-3)Gal(b1-4)GlcNAc(b1-3)GalNAc
Summary of the method: as §1

[19] = molecular target: Neu5Ac(a2-3)Gal(b1-4)[Fuc(a1-3)]GlcNAc(b1-3)GalNAc
Summary of the method: as §1

[20] = molecular target: Neu5Ac(a2-3)Gal(b1-4)[Fuc(a1-3)]GlcNAc(b1-6)[Neu5Ac(a2-3)Gal(b1-3)]GalNAc
Summary of the method: as §1

[21] = molecular target: Neu5Ac(a2-6)Gal
Summary of the method: as §1

[22] = molecular target: Neu5Ac(a2-6)Gal(b1-4)GlcNAc(b1-2)Man(a1-3)[Neu5Ac(a2-6)Gal(b1-4)GlcNAc(b1-2)Man(a1-6)]Man(b1-4)GlcNAc(b1-4)GlcNAc
Summary of the method: as §1

[23] = molecular target: Neu5Ac(a2-6)Gal(b1-4)GlcNAc(b1-3)Gal(b1-4)GlcNAc
Summary of the method: as §1

[24] = molecular target: Neu5Ac(a2-6)Gal(b1-4)GlcNAc(b1-3)Gal(b1-4)GlcNAc(b1-3)Gal(b1-4)GlcNAc(b1-2)Man(a1-3)[Neu5Ac(a2-6)Gal(b1-4)GlcNAc(b1-3)Gal(b1-4)GlcNAc(b1-3)Gal(b1-4)GlcNAc(b1-2)Man(a1-6)]GalNAc
Summary of the method: as §1

B1: PX9961U-pdi-543-24-543 (Parabacteroides distasonis) (protein)
chain: EEPVGEFLPGQVESEENIEGIVTGAYAVLDGYYASDAINSGCSNWQFGDVVSDDAYKGGGGTGDQNQIHLMEIFNANPTGIDFEARWAALYEGIKRCNQAIRLLNGSEVKNKEQRLAEMRFLRGHYYFNLKIIYNQIPWIDETLVDPNEYNKKSNIEFSSDQLWEKILEEFSAAYKVLPESQADYGRPTKMAARAYMAKVYLYQSKWKECLEACDEVIQSGKYELFPDFRNVFLPENDNCSEIIFAIQLSINDGSPNNENGSYGDRLLPPGGPYPVYGFLRPTQNLVNAYKTDVKGLPYNDGKDVSENDYVDVRLDHTLARPNIPFMDVQLYDWTPREASVYGPYSPKKRLVSLNSTYYSPIWPYVNALNFYVIRYADLLLWRAEAAIETGDLETGRKYINMIRERAKNTQHVKTMDQSQDAANYKVGVYDEPFKSKNEAVQALRMERRLEMAHEGIRFFDLVRWGVADEVINAYIAKEKVFRSHLQNAHFVKGKHEYFPIPQSMIDICGTEVMKQNPGY
glycan array binding signal (z-score) [1]: -0.178 | glycan array binding signal (z-score) [2]: -0.303 | glycan array binding signal (z-score) [3]: -0.27 | glycan array binding signal (z-score) [4]: -0.253 | glycan array binding signal (z-score) [5]: 0.352 | glycan array binding signal (z-score) [6]: -0.445 | glycan array binding signal (z-score) [7]: -0.415 | glycan array binding signal (z-score) [8]: -0.386 | glycan array binding signal (z-score) [9]: -0.394 | glycan array binding signal (z-score) [10]: -0.432 | glycan array binding signal (z-score) [11]: -0.308 | glycan array binding signal (z-score) [12]: -0.417 | glycan array binding signal (z-score) [13]: -0.489 | glycan array binding signal (z-score) [14]: -0.408 | glycan array binding signal (z-score) [15]: 6.64 | glycan array binding signal (z-score) [16]: -0.408 | glycan array binding signal (z-score) [17]: -0.368 | glycan array binding signal (z-score) [18]: -0.376 | glycan array binding signal (z-score) [19]: 3.69 | glycan array binding signal (z-score) [20]: 1.28 | glycan array binding signal (z-score) [21]: -0.428 | glycan array binding signal (z-score) [22]: -0.347 | glycan array binding signal (z-score) [23]: -0.364 | glycan array binding signal (z-score) [24]: 0.5
